Laboratory results from PubChem BioAssay.
Calls of active or inactive are those of the source. Unless noted, the rule behind the calls is not given here.

Columns and labels:
[1] = anti-His antibody binders, primary screen, artefact control for SMM control protein annotation, biochemical, small-molecule microarray, 635 nm fluorescence (AID 1128); settings: anti-His Alexa647 antibody binding, higher = more signal;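 note: score merges feature fluorescence with signal-to-noise for each printed compound spot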
[2] = test system: Human papillomavirus type 1a E7 protein (residues 1-88); experiment: HPV1a E7 small-molecule binders, primary screen, biochemical, small-molecule microarray, residues 1-88, 635 nm (AID 1129); settings: small-molecule microarray binding, fluorescence 635 nm; higher = more signal
[3] = molecular target: Focal adhesion kinase 1 (Homo sapiens) (UniProt Q05397); experiment: small-molecule microarray binders of FAK, primary screen, biochemical, 635/667 nm fluorescence, BSA, DTT (AID 1130); settings: PTK2 binding, 635 nm fluorescence, higher = more signal;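 note: composite of spot emission at 667 nm and signal to noise over triplicate slides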
Chain of Focal adhesion kinase 1 (Homo sapiens) (Q05397 whole entry, looked up): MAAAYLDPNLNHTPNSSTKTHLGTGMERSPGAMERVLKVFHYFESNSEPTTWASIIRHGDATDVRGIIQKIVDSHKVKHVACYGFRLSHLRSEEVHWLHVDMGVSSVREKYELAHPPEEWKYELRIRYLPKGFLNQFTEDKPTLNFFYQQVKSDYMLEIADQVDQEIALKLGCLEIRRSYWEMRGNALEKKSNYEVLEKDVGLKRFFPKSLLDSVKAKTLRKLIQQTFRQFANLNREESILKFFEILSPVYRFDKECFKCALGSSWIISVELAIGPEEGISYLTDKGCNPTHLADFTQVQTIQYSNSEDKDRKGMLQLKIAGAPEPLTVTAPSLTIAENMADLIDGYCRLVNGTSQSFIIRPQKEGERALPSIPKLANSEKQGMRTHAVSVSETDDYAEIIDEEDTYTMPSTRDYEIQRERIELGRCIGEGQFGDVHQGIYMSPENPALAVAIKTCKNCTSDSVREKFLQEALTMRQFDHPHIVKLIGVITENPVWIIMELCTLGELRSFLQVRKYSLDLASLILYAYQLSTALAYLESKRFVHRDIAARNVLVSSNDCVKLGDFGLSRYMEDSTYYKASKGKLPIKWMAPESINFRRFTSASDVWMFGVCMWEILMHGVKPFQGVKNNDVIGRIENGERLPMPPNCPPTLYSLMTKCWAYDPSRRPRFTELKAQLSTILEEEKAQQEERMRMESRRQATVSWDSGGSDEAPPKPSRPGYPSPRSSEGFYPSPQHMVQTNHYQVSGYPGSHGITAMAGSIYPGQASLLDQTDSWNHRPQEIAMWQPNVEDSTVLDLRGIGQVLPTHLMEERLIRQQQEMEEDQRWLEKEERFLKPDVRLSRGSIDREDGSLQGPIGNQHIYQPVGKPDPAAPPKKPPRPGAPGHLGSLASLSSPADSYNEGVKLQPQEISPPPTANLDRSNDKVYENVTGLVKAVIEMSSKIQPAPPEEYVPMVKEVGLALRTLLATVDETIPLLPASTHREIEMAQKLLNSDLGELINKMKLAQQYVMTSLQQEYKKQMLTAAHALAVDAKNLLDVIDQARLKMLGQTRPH

[4] = test system: Fibrinogen (Alexa647-labelled); experiment: fibrinogen binders on compound microarrays, profiling panel, artefact control for SMM control-protein annotation, biochemical, small-molecule microarray, 635/667 nm fluorescence (AID 1131); settings: fibrinogen-A647 binding fluorescence, higher = more signal;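 note: z-score merges 667 nm fluorescence with per-spot signal-to-noise over triplicate slides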
[5] = molecular target: Follistatin (Homo sapiens) (UniProt P19883); experiment: follistatin binders on small-molecule microarrays, primary screen, biochemical, small-molecule microarray, 635/667 nm fluorescence (AID 1132); settings: FST binding, 635 nm fluorescence, higher = more signal
Chain of Follistatin (Homo sapiens) (P19883 whole entry, looked up): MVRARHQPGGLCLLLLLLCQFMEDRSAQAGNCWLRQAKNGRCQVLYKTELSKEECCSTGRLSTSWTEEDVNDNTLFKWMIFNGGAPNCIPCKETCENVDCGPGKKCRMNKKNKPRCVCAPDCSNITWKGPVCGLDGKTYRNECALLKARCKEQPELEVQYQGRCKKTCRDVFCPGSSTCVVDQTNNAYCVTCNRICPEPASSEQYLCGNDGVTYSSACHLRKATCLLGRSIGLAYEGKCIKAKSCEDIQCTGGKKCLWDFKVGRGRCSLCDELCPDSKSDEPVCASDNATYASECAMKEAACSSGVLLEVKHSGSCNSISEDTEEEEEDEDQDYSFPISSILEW

[6] = molecular target: Fibroblast growth factor 2 (Homo sapiens) (UniProt P09038); experiment: FGF2 binders on small-molecule microarrays, primary screen, biochemical, small-molecule microarray, 635/667 nm fluorescence (AID 1133); settings: small-molecule microarray binding, FGF2, fluorescence 635/667; higher = more signal
Chain of Fibroblast growth factor 2 (Homo sapiens) (P09038 whole entry, looked up): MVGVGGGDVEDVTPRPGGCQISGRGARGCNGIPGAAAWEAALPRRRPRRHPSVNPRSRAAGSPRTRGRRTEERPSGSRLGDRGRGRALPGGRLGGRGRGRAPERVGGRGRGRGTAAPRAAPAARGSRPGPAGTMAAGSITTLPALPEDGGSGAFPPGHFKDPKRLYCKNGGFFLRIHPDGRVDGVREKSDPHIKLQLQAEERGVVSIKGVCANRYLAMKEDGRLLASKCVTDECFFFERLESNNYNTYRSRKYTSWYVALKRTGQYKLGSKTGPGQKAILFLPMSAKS

[7] = mitochondrial membrane potential change in A549 cells, profiling panel, cell-based, JC-1 fluorescence, basal, 24 h, 100 nL (AID 1138); settings: higher = more signal;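 note: A549 lung adenocarcinoma cells under basal conditions with no added stimulus; test concentration not given here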
[8] = test system: Lefty1; experiment: Lefty1 binders on small-molecule microarrays, primary screen, biochemical, small-molecule microarray, 635/667 nm fluorescence (AID 1139); settings: small-molecule microarray binding, fluorescence 635/667; higher = more signal
[9] = test system: wheat germ agglutinin (Triticum aestivum), Alexa647-labelled; experiment: wheat germ agglutinin binders on compound microarrays, profiling panel, artefact control for SMM control-protein annotation, biochemical, small-molecule microarray, 635/667 nm fluorescence (AID 1140); settings: WGA-A647 binding, 635 nm fluorescence, higher = more signal;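 note: score merges 667 nm feature emission with signal to noise over triplicate slides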
[10] = molecular target: Luciferin 4-monooxygenase (Photinus pyralis) (UniProt P08659); experiment: firefly luciferase enzyme inhibitors, primary screen, biochemical, luminescence, purified enzyme, 2006 set (AID 1141); settings: SteadyGlo luminescence, 30 min, higher = more signal, called active from +8 up or from −8 down;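 note: cell-free assay with purified firefly luciferase at 100 ng per well in PBS; test concentration not given here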
Chain of Luciferin 4-monooxygenase (Photinus pyralis) (P08659 whole entry, looked up): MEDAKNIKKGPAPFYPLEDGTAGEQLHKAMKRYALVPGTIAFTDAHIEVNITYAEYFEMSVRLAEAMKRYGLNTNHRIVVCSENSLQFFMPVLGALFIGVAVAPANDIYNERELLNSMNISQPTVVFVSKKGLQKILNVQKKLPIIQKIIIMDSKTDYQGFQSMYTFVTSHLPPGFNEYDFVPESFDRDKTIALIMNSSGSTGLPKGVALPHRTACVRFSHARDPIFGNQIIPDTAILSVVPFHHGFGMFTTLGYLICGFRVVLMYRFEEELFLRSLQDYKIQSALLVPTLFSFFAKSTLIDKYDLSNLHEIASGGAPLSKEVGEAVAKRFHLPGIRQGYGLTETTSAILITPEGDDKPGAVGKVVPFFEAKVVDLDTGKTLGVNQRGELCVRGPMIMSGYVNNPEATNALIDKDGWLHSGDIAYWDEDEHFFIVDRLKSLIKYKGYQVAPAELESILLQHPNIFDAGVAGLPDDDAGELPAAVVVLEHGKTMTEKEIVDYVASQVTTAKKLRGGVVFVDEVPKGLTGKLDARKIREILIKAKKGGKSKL

[11] = test system: Wnt5a (protein binding on small-molecule microarray); experiment: Wnt5a binders on small-molecule microarray, primary screen, biophysical, 635/667 nm fluorescence (AID 1142); settings: 635 nm fluorescence, higher = more signal;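 note: fluorescence read at 667 nm with signal to noise per printed feature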
[12] = cell viability in Huh7 cells, primary screen, cytotoxicity control for HCV replication inhibitor project, CellTiter-Glo luminescence, basal, 48 h (AID 1143); settings: Huh7 HCV replicon, higher = more signal, called active from +8 up or from −8 down;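 note: Huh7 hepatoma cells carrying a hepatitis C replication reporter with no stimulus; test concentration not given here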
[13] = P. aeruginosa biofilm formation inhibitors, primary screen, PAO1 strain, BacTiter-Glo luminescence, LB-PBS (AID 1144); settings: 12 h, higher = more signal
[14] = CREB reporter modulators without forskolin, primary screen, cell-based, PC12, CRE-LacZ reporter, unstimulated (AID 1145); settings: no forskolin, luminescence, 4.5 h, higher = more signal, called active from +8 up or from −8 down
[15] = CREB reporter modulators under forskolin, primary screen, cell-based, PC12, CRE-LacZ reporter, forskolin-stimulated (AID 1146); settings: luminescence, 4.5 h, higher = more signal, called active from +8 up or from −8 down;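 note: PC12 cells with 6xCRE LacZ reporter stimulated by forskolin 10 µM; beta-galactosidase reporter signal reflecting CREB driven transcription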
[16] = molecular target: Streptavidin (Streptomyces avidinii) (UniProt P22629); experiment: streptavidin binders on small-molecule microarray, primary screen, artefact control for SMM compound annotation, biophysical, 635/667 nm fluorescence (AID 1147); settings: streptavidin binding, higher = more signal;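 note: signal reflects streptavidin binding to arrayed compounds as a control protein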
Chain of Streptavidin (Streptomyces avidinii) (P22629 whole entry, looked up): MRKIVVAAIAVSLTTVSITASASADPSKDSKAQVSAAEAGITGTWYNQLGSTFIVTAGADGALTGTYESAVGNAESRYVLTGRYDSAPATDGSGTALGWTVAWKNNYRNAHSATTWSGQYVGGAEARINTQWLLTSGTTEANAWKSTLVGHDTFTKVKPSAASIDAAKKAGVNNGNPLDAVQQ

[17] = small-molecule binders of probe aInhba, primary screen, biochemical, small-molecule microarray, 635/667 nm fluorescence (AID 1148); settings: higher = more signal;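 note: score merges 667nm spot fluorescence with signal-to-noise for antibody binding to printed compounds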
[18] = molecular target: Torsin-1A (Homo sapiens) (UniProt O14656); experiment: torsin A binders from cell lysate, primary screen, small-molecule microarray, wild-type, 635/667 nm (AID 1149); settings: COS7 hTOR1A-WT lysate, 635 nm fluorescence, higher = more signal
Chain of Torsin-1A (Homo sapiens) (O14656 whole entry, looked up): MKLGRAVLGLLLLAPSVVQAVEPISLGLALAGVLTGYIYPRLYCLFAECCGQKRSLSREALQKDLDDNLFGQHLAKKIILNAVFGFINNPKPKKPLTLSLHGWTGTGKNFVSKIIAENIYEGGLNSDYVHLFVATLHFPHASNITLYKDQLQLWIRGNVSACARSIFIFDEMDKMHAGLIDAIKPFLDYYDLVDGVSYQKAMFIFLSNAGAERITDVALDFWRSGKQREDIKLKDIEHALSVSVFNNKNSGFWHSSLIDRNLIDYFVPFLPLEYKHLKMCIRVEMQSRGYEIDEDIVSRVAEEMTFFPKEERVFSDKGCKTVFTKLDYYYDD

[19] = molecular target: Torsin-1A (Homo sapiens) (UniProt O14656); experiment: small-molecule binders of mutant TOR1A in lysate, primary screen, cell lysate, small-molecule microarray, COS7 lysate, 635/667 nm fluorescence (AID 1150); settings: COS7 hTOR1A mutant lysate, 635 nm fluorescence, higher = more signal;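 note: score pools 667 nm emission and signal to noise measuring lysate protein binding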
[20] = test system: Sonic hedgehog protein (Shh); experiment: small-molecule binders of Shh protein, primary screen, biochemical, small-molecule microarray, 635/667 nm fluorescence (AID 1151); settings: small-molecule microarray binding, 635 nm fluorescence; higher = more signal;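 note: Shh protein binding to compounds spotted on small-molecule microarray slides; score combines spot fluorescence intensity with signal-to-noise across triplicate slides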

SMILES | composite z-score [1] | composite z-score [2] | composite z-score [3] | composite z-score [4] | composite z-score [5] | composite z-score [6] | z-score [7] | composite z-score [8] | composite z-score [9] | z-score [10] | composite z-score [11] | z-score [12] | z-score [13] | z-score [14] | z-score [15] | composite z-score [16] | composite z-score [17] | composite z-score [18] | composite z-score [19] | composite z-score [20]
O=C1OCC=C[C@H]2OC34C=CCN(c5ccc(Cl)cc5)C(=O)[C@H]3N(CCCCCO)C(=O)[C@@H]4[C@@H]12 (stereo not given in full) | 3.93 | -0.434 | 0.0336 | -0.825 | -1.03 | -0.994 | 0.731 | -1.52 | -0.519 | -0.232 (inactive) | -0.391 | -0.116 (inactive) | 1.73 (inactive) | 0.183 (inactive) | 0.168 (inactive) | -1.18 | -0.128 | 0.172 | 2.22 | -0.695
CC(C)(C)OC(=O)CC[C@@]1(C(=O)O)N=C(c2ccc(OCCCO)cc2)O[C@@H]1c1ccccc1CN=[N+]=[N-] | 2.7 | 0.807 | 0.399 | 0.85 | 0.367 | -0.279 | 0.792 | -0.816 | 0.851 | -2.19 (inactive) | 0.48 | 0.625 (inactive) | -0.21 (inactive) | -0.128 (inactive) | -0.912 (inactive) | 0.725 | 0.239 | 0.0835 | 0.104 | -1.03
CC=CC(O)C1C=CC2C(=O)N(C)C(=O)C2N1N1CCCCC1 (stereo not given) | 0.523 | 1.19 | 0.518 | 0.714 | 1.08 | -0.0299 | -0.138 | 0.446 | 0.864 | -0.451 (inactive) | 0.251 | 0.173 (inactive) | -0.0466 (inactive) | 1.79 (inactive) | 0.319 (inactive) | 0.988 | -0.15 | 0.74 | 0.71 | 0.441
COCCCNC(=O)[C@@]1(Sc2ccc(C)cc2)CC(=O)N(C2Cc3ccccc3C2)[C@@H]1c1ccc(CO)cc1I | -0.961 | -1.01 | -1.01 | -1.07 | -1.01 | -1.19 | 0.314 | -1.68 | -0.0708 | 0.553 (inactive) | -0.572 | -0.712 (inactive) | -0.141 (inactive) | 0.0909 (inactive) | 0.555 (inactive) | -0.962 | -0.157 | -0.475 | -1.29 | -0.59
O=C1C[C@@](C(=O)NCC(F)(F)F)(c2ccc([N+](=O)[O-])cc2)[C@@H](c2ccc(CO)cc2)N1C1CCCCC1 | 2.22 | 1.22 | 0.847 | 0.956 | 1.47 | 1.28 | 0.0267 | 0.761 | 0.861 | 0.414 (inactive) | 0.247 | -1.97 (inactive) | 0.0325 (inactive) | 0.854 (inactive) | -0.369 (inactive) | 0.579 | 0.101 | 1.36 | 1.57 | 1.22
COC(=O)[C@@]1(Cc2ccc(OC)cc2)[C@H]2c3cc(C(=O)N(C)C)n(CCc4c[nH]c5ccc(O)cc45)c3C[C@H]2CN1C(=O)c1ccccc1 | 0.548 | 1.21 | 1.36 | 0.979 | 1.01 | -0.218 | 0.74 | -0.737 | 1.28 | 1.18 (inactive) | 0.292 | -2.69 (inactive) | 0.255 (inactive) | 0.383 (inactive) | -0.292 (inactive) | 1.65 | 0.765 | 0.0612 | 0.263 | -0.428
CC(C)CNC(=O)[C@@]1(c2ccc([N+](=O)[O-])cc2)CC(=O)N(C2CCCCC2)[C@@H]1c1ccc(CO)cc1I | -0.423 | 0.676 | 0.295 | -0.106 | -0.0906 | 0.669 | 1.86 | -0.411 | 1.15 | -0.712 (inactive) | -0.067 | -4.13 (inactive) | 0.363 (inactive) | 0.324 (inactive) | 1.65 (inactive) | -0.018 | 0.0633 | -0.149 | 0.0482 | 0.425
O=C1O[C@H](c2ccccc2)[C@H](c2ccccc2)N2[C@H]1[C@@H](C(=O)O)[C@]1(C(=O)Nc3ccccc31)[C@H]2c1ccc(O)cc1 | -0.585 | -0.0964 | 0.133 | -1.31 | 0.0111 | 0.152 | 0.226 | -0.634 | -0.55 | 0.002 (inactive) | 0.251 | 0.0915 (inactive) | -0.0265 (inactive) | -0.0566 (inactive) | -0.763 (inactive) | -0.516 | -0.0418 | 0.109 | 1.45 | -0.429
CCCCN1CC=CC23O[C@@H]4/C=C\CCC(C)OC(=O)C4[C@H]2C(=O)N(CCCCCCO)[C@@H]3C1=O (stereo not given in full) | 0.539 | 0.0554 | -0.266 | -1.22 | -0.454 | -0.668 | 0.376 | -0.74 | -0.465 | -0.393 (inactive) | 0.0569 | 0.745 (inactive) | -0.72 (inactive) | 0.61 (inactive) | -0.0292 (inactive) | -0.519 | -0.239 | 1.08 | 2.16 | -0.57
CC(C)CNC(=O)[C@@H]1c2ccccc2C(=O)N(Cc2cc(F)cc(C(F)(F)F)c2)[C@H]1c1ccc(CO)cc1 | 0.437 | 0.538 | 0.0403 | 0.626 | 1.02 | 0.721 | 2.47 | -0.0543 | 0.042 | -1.38 (inactive) | 0.342 | -0.959 (inactive) | 0.96 (inactive) | 0.001 (inactive) | -0.372 (inactive) | 0.111 | 0.117 | 0.71 | 0.192 | 0.465
